Results filed as inconclusive are left out. The source made the active and inactive calls. Calls come from the whole dose curve; as a rule, active = well fitted curve in the direction sought with a large enough effect; inconclusive = small, poorly fitted or top-dose-only effect, or another doubt; inactive = no such curve, though single readings can be large; an effect the other way counts as inactive or inconclusive.
What was measured:
[1] = Cell Viability - H-4-II-E (AID 543);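 note: cells exposed to compound for 40 hours; % is set by controls: 0 for no effect and ±100 for the full control effect; nearly all actives have a fitted effect of over 35% in size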
Method in brief: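 qHTS, rat hepatoma H-4-II-E, 1500 cells/well; 40 hr compound exposure, 37 °C; CellTiter-Glo ATP luminescence after 20 min RT; AC50 by standard Hill fit.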

[2] = Cell Viability - SH-SY5Y (AID 544); conditions: SH-SY5Y neuroblastoma cell viability; viability change, negative = cytotoxic: at 92.2 µM (top of the series);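 note: cells exposed to compound for 40 hours; nearly all actives have a fitted effect of over 55% in size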
Method in brief: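 SH-SY5Y, 1500 cells/well, 5 hr pre-incubation 37 °C; cpd 40 hr 37 °C; CellTiter-Glo 20 min RT; luminescence (ATP) read. qHTS concentration-response, Hill fit → AC50. Tamoxifen, doxorubicin as positive controls.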

[3] = Cell Viability - Renal Proximal Tubule (AID 545);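 note: cells exposed to compound for 40 hours; nearly all actives have a fitted effect of over 40% in size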
Method in brief: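 Viability taken as intracellular ATP (CellTiter-Glo luminescence) after 40 hr, 37 °C compound treatment of primary proximal tubule cells from rat kidney, 1000 cells/well; Hill-equation fits of qHTS concentration-response data gave AC50.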

[4] = Cell Viability - Mesenchymal (AID 546);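 note: cells exposed to compound for 40 hours before reading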
Method in brief: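 Human renal mesenchymal cells (glomerulus-derived), 1000 cells/well, 5 hr 37 °C pre-incubation; compound 40 hr, 37 °C; CellTiter-Glo, 20 min RT; luminescence; AC50 via Hill equation.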

[5] = Cellular Toxicity (caspase-3) HepG2 (AID 654);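 note: cells exposed to compound for 16 hours before reading; 0% = DMSO alone and 100% = caspase signal from 100 µM tamoxifen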
Method in brief: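 Luminescent Caspase-Glo 3/7 readout after 16 hr compound exposure of human hepatocellular carcinoma HepG2 cells at 37 °C; qHTS concentration-response, normalized DMSO = 0%, 100 uM tamoxifen = 100%; AC50 by standard Hill equation.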

[6] = Cellular Toxicity (caspase-3) Jurkat (AID 655); conditions: Jurkat caspase-3 activation, luminescence; caspase-3 activation: at 92.2 µM (top of the series), DMSO = 0%, tamoxifen = 100%;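 note: cells exposed to compound for 16 h at 37 °C before reading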
Method in brief: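 Luminescent Caspase-Glo 3/7 read-out (20 min, room temperature) after 16 h compound treatment at 37 C of 5000 Jurkat cells per well. AC50 derived by Hill-equation fitting, scaled between DMSO basal and 100 uM tamoxifen stimulation.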

[7] = Cellular Toxicity (caspase-3) HUV-EC-C (AID 656)
Method in brief: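 Luminescent Caspase-Glo 3/7 readout after 16 h, 37 °C compound exposure of HUV-EC-C endothelial cells, 1000 per well, complete medium. AC50 derived by Hill fitting, with DMSO as baseline and 100 uM tamoxifen as full activation.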

[8] = Cellular Toxicity (caspase-3) SHSY5Y (AID 657)
Method in brief: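 Luminescent Caspase-Glo 3/7 read-out, 1 hr room temperature, follows 16 hours of compound treatment of SH-SY5Y cells at 37 °C. Normalization: DMSO basal, 10 uM staurosporine as 100%; AC50 values from Hill-equation concentration-response fits.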

[9] = Cellular Toxicity (caspase-3) BJ (AID 658);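 note: 0% = DMSO basal and 100% = 10 µM staurosporine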
Method in brief: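 qHTS, BJ fibroblasts, 1000 cells/well; 5 hr preincubation, 16 hr compound, 37 °C; Caspase-Glo 3/7 reagent, 1 hr RT; luminescence. DMSO = 0%, 10 uM staurosporine = 100%. Hill-equation AC50.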

[10] = Cellular Toxicity (caspase-3) MRC-5 (AID 659);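 note: 0% = DMSO basal and 100% = 10 µM staurosporine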
Method in brief: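 MRC-5 fibroblasts, 1500/well; 16 h cpd, 37 °C; Caspase-Glo 3/7, 1 h RT; lumi read. Norm: DMSO = 0%, 10 uM staurosporine = 100%. Hill-fit AC50 from qHTS conc-response.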

[11] = Cellular Toxicity (caspase-3) SK-N-SH (AID 661);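 note: 0% = DMSO basal and 100% = 10 µM staurosporine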
Method in brief: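 Luminescent Caspase-Glo 3/7 read-out after 16 hr compound exposure of SK-N-SH neuroblastoma cells at 37 °C. Signal increase normalized to DMSO (basal) and 10 uM staurosporine (100%); AC50 from Hill equation fits of qHTS concentration-response data.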

[12] = Cellular Toxicity (caspase-3) H-4-II-E (AID 663); conditions: H-4-II-E rat hepatoma, scaled: DMSO 0%, 100 µM tamoxifen 100%; at 92.2 µM (top of the series);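 note: cells exposed to compound for 16 hr before readout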
Method in brief: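 H-4-II-E rat hepatoma, 1500 cells/well, 5 hr settle at 37 °C; compound 16 hr, 37 °C, complete medium; Caspase-Glo 3/7, 20 min RT; luminescence. DMSO = 0%, 100 uM tamoxifen = 100%; Hill-equation AC50.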

[13] = Cellular Toxicity (caspase-3) Hek293 (AID 664); conditions: HEK293 caspase-3 activation, DMSO = 0%, 100 µM tamoxifen = 100%; at 92.2 µM (top of the series);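 note: cells exposed to compound for 16 h at 37 °C before readout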
Method in brief: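 Luminescent Caspase-Glo 3/7 readout (aminoluciferin release) in HEK293 cells after 16 h compound treatment, 37 °C. Normalization: DMSO = basal, 100 uM tamoxifen = 100% stimulation. Concentration-response fitted with standard Hill equation for AC50.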

[14] = Cellular Toxicity (caspase-3) N2a (AID 665);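 note: compound exposure lasted 16 h at 37 °C before readout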
Method in brief: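 Luminescent Caspase-Glo 3/7 readout in N2a mouse neuroblastoma cells after 16 h compound exposure at 37 °C. Signal scaled to DMSO (basal) and 10 uM staurosporine (100%). Concentration-response fitted with Hill equation for AC50.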

[15] = Cellular Toxicity (caspase-3) NIH 3T3 (AID 666);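 note: 0% = DMSO basal and 100% = 100 µM tamoxifen stimulation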
Method in brief: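 NIH 3T3, 1000 cells/well, 5 hr settle then 16 hr compound at 37°C; Caspase-Glo 3/7, 20 min RT, luminescence. DMSO = basal, 100 uM tamoxifen = 100%. Hill-equation AC50, qHTS.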

[16] = Cellular Toxicity (caspase-3) Renal Proximal Tubule (AID 667); conditions: Potency: caspase-3 activation;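 note: cells exposed to compound for 16 hours at 37 °C before detection; 0% = DMSO basal and 100% = 10 µM staurosporine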
Method in brief: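 Caspase 3/7 activation measured by luminescent aminoluciferin release in primary rat proximal tubule cells after 16 hr compound exposure at 37 °C. AC50 from Hill-fitted concentration-response, scaled between DMSO and 10 uM staurosporine.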

[17] = biological target: Cytochrome P450 3A4 (Homo sapiens) (UniProt P08684); test: qHTS Assay for Inhibitors and Substrates of Cytochrome P450 3A4 (AID 884); note: % is set by controls: 0 for no effect and ±100 for the full control effect; nearly all actives have a fitted effect of over 50% in size
Cytochrome P450 3A4 (Homo sapiens), sequence (P08684 whole entry, looked up): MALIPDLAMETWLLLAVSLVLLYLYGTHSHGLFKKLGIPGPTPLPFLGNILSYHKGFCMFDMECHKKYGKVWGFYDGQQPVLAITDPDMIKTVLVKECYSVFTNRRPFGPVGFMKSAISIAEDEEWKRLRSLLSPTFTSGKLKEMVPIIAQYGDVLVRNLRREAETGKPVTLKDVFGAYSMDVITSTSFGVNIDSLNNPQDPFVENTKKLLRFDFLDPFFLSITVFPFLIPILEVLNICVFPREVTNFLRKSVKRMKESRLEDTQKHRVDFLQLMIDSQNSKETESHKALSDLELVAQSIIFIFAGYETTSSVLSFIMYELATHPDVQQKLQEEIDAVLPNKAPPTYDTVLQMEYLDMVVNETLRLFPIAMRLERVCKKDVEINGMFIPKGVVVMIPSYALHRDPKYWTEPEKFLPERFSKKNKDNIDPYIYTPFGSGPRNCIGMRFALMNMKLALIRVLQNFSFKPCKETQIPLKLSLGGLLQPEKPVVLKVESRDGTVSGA
Method in brief: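 Luminescent readout of luciferin produced by CYP3A4 (20 nM) dealkylation of Luciferin-PPXE, 25 uM (its KM). NADPH-driven reaction ran 60 min at RT after 10 min compound preincubation; data scaled to 57 uM ketoconazole as 100% inhibition.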

[18] = Cell Viability - LYMP2-001 (AID 921);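 note: 0% = DMSO only and full inhibition = tetraoctylammonium bromide control wells; nearly all actives have a fitted effect of over 70% in size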
Method in brief: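 Cellular ATP loss read by luciferase luminescence after 24 h compound exposure at 37 C in complete medium. LYMP2-001 lymphoblastoid cells, 2500/well; qHTS concentration-response data fitted with Hill equation for AC50.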

[19] = Cellular Toxicity (caspase-3) Mesangial (AID 660); conditions: mesangial cells, normalized: DMSO 0%, 100 µM tamoxifen 100%; at 91.7 µM (top of the series);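 note: combined caspase 3 and 7 activity read by Caspase-Glo luminescence; cells exposed to compound for 16 h before the caspase read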
Method in brief: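 Luminescent Caspase-Glo 3/7 readout (aminoluciferin substrate cleavage, 20 min RT) after 16 h compound exposure at 37 °C of normal human mesangial cells. Signal increase normalized between DMSO basal and 100 uM tamoxifen; Hill-equation AC50.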

Cc1ccc(Br)cc1
inactive: Potency [1] | Potency [2] | Potency [3] | Potency [4] | Potency [5] | caspase-3 activation [6] 0.635% | outcome [7] | outcome [8] | outcome [9] | outcome [10] | outcome [11] | caspase-3 activation [12] 0.265% | caspase-3 activation [13] 0.98% | outcome [14] | outcome [15] | Potency [16] | Potency [17] | Potency [18]

C=CCCCC
inactive: Potency [1] | Potency [2] | Potency [3] | Potency [4] | Potency [5] | caspase-3 activation [6] 0.169% | outcome [7] | outcome [8] | outcome [9] | outcome [10] | outcome [11] | caspase-3 activation [12] 0.498% | caspase-3 activation [13] 1.21% | outcome [14] | outcome [15] | Potency [16] | Potency [17] | Potency [18]

Cc1ccc(C)o1
inactive: Potency [1] | Potency [2] | Potency [3] | Potency [4] | Potency [5] | caspase-3 activation [6] 1.7% | outcome [7] | outcome [8] | outcome [9] | outcome [10] | caspase-3 activation [12] -0.53% | caspase-3 activation [13] 0.32% | outcome [14] | outcome [15] | Potency [16] | Potency [17] | Potency [18]

O=C(O)/C=C/C(=O)O
inactive: Potency [1] | Potency [2] | Potency [3] | Potency [4] | Potency [5] | caspase-3 activation [6] 1.23% | outcome [7] | outcome [8] | outcome [9] | outcome [10] | outcome [11] | caspase-3 activation [12] 1.4% | caspase-3 activation [13] -1.62% | outcome [14] | outcome [15] | Potency [16] | Potency [18]

CCCCCCCCCCCCC1CO1 (centres undefined)
inactive: Potency [1] | Potency [2] | Potency [3] | Potency [4] | Potency [5] | caspase-3 activation [6] -0.853% | outcome [7] | outcome [8] | outcome [9] | outcome [10] | caspase-3 activation [12] 0.543% | caspase-3 activation [13] 1.51% | outcome [14] | outcome [15] | Potency [16] | Potency [17] | Potency [18]

CC(C)CCOC(=O)/C=C/c1ccccc1
inactive: Potency [1] | Potency [2] | Potency [3] | Potency [4] | Potency [5] | caspase-3 activation [6] 0.824% | outcome [7] | outcome [8] | outcome [9] | outcome [10] | caspase-3 activation [19] 0.297% | outcome [11] | caspase-3 activation [12] 1.34% | caspase-3 activation [13] 1.37% | outcome [14] | outcome [15] | Potency [16] | Potency [18]

C=C(C)C(=O)OC
inactive: Potency [1] | Potency [2] | Potency [3] | Potency [4] | Potency [5] | caspase-3 activation [6] 1.74% | outcome [7] | outcome [8] | outcome [9] | caspase-3 activation [19] 0.161% | outcome [11] | caspase-3 activation [12] 1.27% | caspase-3 activation [13] 1.97% | outcome [14] | outcome [15] | Potency [16] | Potency [17] | Potency [18]

O=Cc1cccc(Br)c1
inactive: Potency [1] | Potency [2] | Potency [3] | Potency [4] | Potency [5] | caspase-3 activation [6] 2.44% | outcome [7] | outcome [8] | outcome [9] | outcome [10] | caspase-3 activation [19] 1.82% | outcome [11] | caspase-3 activation [12] 2.2% | caspase-3 activation [13] 4.91% | outcome [14] | outcome [15] | Potency [16] | Potency [18]

NC(=O)c1cccc([N+](=O)[O-])c1
inactive: Potency [1] | Potency [2] | Potency [3] | Potency [4] | Potency [5] | caspase-3 activation [6] -0.315% | outcome [7] | outcome [8] | outcome [9] | outcome [10] | caspase-3 activation [19] 0.906% | caspase-3 activation [12] -1.74% | caspase-3 activation [13] 2% | outcome [14] | outcome [15] | Potency [16] | Potency [17] | Potency [18]

Reference: PubChem BioAssay (NCATS)
